Data from PubChem BioAssay (Tox21).
Records with an inconclusive call do not appear. Where a call stands in place of a potency, no number is given. Active and inactive are the calls of the source. The call rests on the fitted dose curve; in most records, active means well fitted cell-killing curve with a large enough effect in the repeat runs; inconclusive means weak or mixed curves, or effect the other way; inactive means flat fitted curve, though single readings scatter.

Experiment: cAMP Responsive Elements (CRE) small molecule agonists, cell-based qHTS assay: qHTS cell viability counter screen (AID 2060914); further: nearly all actives have a fitted effect of over 50% in size
Settings: CRE-bla HEK293T viability, CellTiter-Glo luminescence, 5 h; series mostly up to 92.4 µM
Summary of the method: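 In the same wells as the reporter read, viability of CRE-bla HEK 293T cells was quantified by CellTiter-Glo luminescence after a 3 h compound exposure.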

Row | Compound | Potency
1 | CC(=O)OC(C)C[N+](C)(C)C (stereo not drawn) | inactive
2 | CCN1CCOCC1 | inactive
3 | CCC(C)(CCC(C)C)C(=O)[O][Sn]([CH3])([CH3])[O]C(=O)C(C)(CC)CCC(C)C (stereo not drawn) | inactive
4 | Cc1ncc([N+](=O)[O-])n1CC(O)CCl (stereo not drawn) | inactive
5 | CCOCCO | inactive
6 | NC(=O)c1ccc([N+](=O)[O-])cc1Cl | inactive
7 | O=C(c1ccc(F)cc1)C1CCN(CCn2c(=S)[nH]c3ccccc3c2=O)CC1 | inactive
8 | c1ccsc1 | inactive
9 | COC(=O)[C@@H](N)Cc1ccc(O)c(O)c1 | inactive
10 | OC[C@H]1O[C@@H]2O[C@H]3[C@H](O)[C@@H](O)[C@@H](O[C@H]4[C@H](O)[C@@H](O)[C@@H](O[C@H]5[C@H](O)[C@@H](O)[C@@H](O[C@H]6[C@H](O)[C@@H](O)[C@@H](O[C@H]7[C@H](O)[C@@H](O)[C@@H](O[C@H]8[C@H](O)[C@@H](O)[C@@H](O[C@H]9[C@H](O)[C@@H](O)[C@@H](O[C@H]1[C@H](O)[C@H]2O)O[C@@H]9CO)O[C@@H]8CO)O[C@@H]7CO)O[C@@H]6CO)O[C@@H]5CO)O[C@@H]4CO)O[C@@H]3CO | inactive
11 | O=C1O[C@H]([C@@H](O)CO)C(O)=C1O | inactive
12 | Cl[Si](Cl)(c1ccccc1)c1ccccc1 | inactive
13 | COC(=O)CCSCCC(=O)OC | inactive
14 | Cc1nnc(NS(=O)(=O)c2ccc(N)cc2)s1 | inactive
15 | CN(C(=O)CCCOc1ccc2[nH]c(=O)ccc2c1)C1CCCCC1 | inactive
16 | CNC(=O)Oc1ccc2c(c1)[C@]1(C)CCN(C)[C@@H]1N2C | inactive
17 | CCC(CO)(CO)COCC(CC)(CO)CO | inactive
18 | CCCCCCCCC(=O)OCC | inactive
